# Assay results: PubChem BioAssay (NCATS)
# Results filed as inconclusive are left out. Entries that show only a call come without a potency. A number with no mark means an inactive call. The source made the active and inactive calls. Calls come from the whole dose curve; as a rule, active = well fitted inhibition curve with a large enough effect; inconclusive = small, poorly fitted or top-dose-only effect; inactive = flat fitted curve, though single readings scatter. Where a SMILES comes first, the peptide text is derived from it. [ ]: non-standard residue; d: D form. Hyp = O=C(O)[CH]1C[CH](O)CN1; Phe(ol) = N[CH](CO)Cc1ccccc1; Iva = CC[C](C)(N)C(=O)O; Aib = CC(C)(N)C(=O)O
# Biological target: Calcium and integrin-binding protein 1 (Homo sapiens) (UniProt Q99828)
# Assay: Primary qHTS for Identification of Calcium Integrin Binding Protein 1 (CIB1) Competitor (AID 1508620);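 note: GST tagged CIB1 binding a fluorescein labelled alphaIIb integrin peptide tracer; top concentration of the series differs between compounds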
# Conditions: CIB1-GST / FITC-alphaIIb peptide fluorescence polarization; series mostly up to 114 µM
# Procedure, shortened: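 Fluorescence polarization competition: CIB1-GST (1 uM final) preincubated with compound 15 min at room temperature, then FITC-labeled alphaIIb peptide (100 nM final) added for another 15 min. Polarization read at Ex 480/Em 540.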
# Sequence of Calcium and integrin-binding protein 1 (Homo sapiens) (Q99828 whole entry, looked up): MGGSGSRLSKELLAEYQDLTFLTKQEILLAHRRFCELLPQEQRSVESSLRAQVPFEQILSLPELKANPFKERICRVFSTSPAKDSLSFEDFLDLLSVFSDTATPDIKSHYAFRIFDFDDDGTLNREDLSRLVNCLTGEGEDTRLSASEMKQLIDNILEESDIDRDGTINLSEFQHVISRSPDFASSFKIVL
SMILES,Potency,"activity change, negative = inhibition"
C=C(C(=O)OC[C@H]1O[C@@H](OC(=O)/C=C/c2ccccc2)[C@H](O)[C@@H](O)[C@@H]1O)C(O)CO (stereo partly drawn),inactive,
Cc1ccc(C)c(NS(=O)(=O)c2cc(C(=O)Nc3ccccc3-c3ccccc3)ccc2C)c1,inactive,
CCC(C)(NC(=O)C(CCC(N)=O)NC(=O)C1CC(O)CN1C(=O)C(C)(C)NC(=O)C(C)(C)NC(=O)C(CC(C)C)NC(=O)CNC(=O)C(NC(=O)C(C)(C)NC(=O)C(C)(C)NC(=O)C(C)(C)NC(=O)C(Cc1ccccc1)NC(C)=O)C(C)C)C(=O)N1CC(O)CC1C(=O)NC(C)(C)C(=O)NC(CO)Cc1ccccc1 (stereo not drawn) (Ac-F[Aib][Aib][Aib]VGL[Aib][Aib][Hyp]Q[Iva][Hyp][Aib][Phe(ol)]; configuration not given here),,1.74% [at 12.4 µM]
Nc1nc2c(nc(Br)n2[C@@H]2O[C@@H]3COP(=O)(O)O[C@H]3[C@H]2O)c(=O)[nH]1,inactive,
C=C1/C(=C/C=C2\CCC[C@]3(C)[C@@H]([C@@H](C)OCCC(O)(CC)CC)CC[C@@H]23)C[C@@H](O)C[C@@H]1O,inactive,
O=C(Nc1ccc(-c2ccc(Cl)c(Cl)c2)cc1)C1=C(O)c2ccccc2S(=O)(=O)N1,inactive,
N#Cc1ccc(-c2ccc(S(=O)(=O)Nc3cccc(N)n3)cc2)cc1,inactive,
C=C1[C@@H](OC(C)=O)CC[C@@]2(C)[C@@H](OC(C)=O)[C@H](OC(C)=O)C3=C(C)C[C@H](OC(=O)C(C)CC)[C@@H]([C@@H](OC(C)=O)[C@H]12)C3(C)C (stereo partly drawn),inactive,
C=CC(C)(C)c1[nH]c2ccccc2c1C[C@@H]1NC(=O)[C@H](C)NC1=O,inactive,
O=C(N[C@H]1CCC[C@H](CO)C1)C1CCN(c2nc3cc(Cl)c(-c4ccc(Cl)cc4)cc3o2)CC1,inactive,
COc1c2c(c(C)c3c1C(=O)OC3)O[C@@]1(C)C[C@@H](OC(C)=O)[C@]34O[C@](OC)(CC[C@]3(C)[C@H]1C2)OC4(C)C,inactive,
COc1c(F)cccc1C(=O)N1C[C@@H](C)CC[C@H]1CNc1ccc(Br)cn1,inactive,
C/C1=C\CCC2=CC(OC2=O)C(C)(C)/C=C/C1=O (stereo not drawn),inactive,
